Measurements from PubChem BioAssay (NCI).
Values joined by “and” are separate entries in the source; they are usually repeats but may differ in a detail not shown here. Equal values may be shown once. Compounds without any hit were thinned out: in the full panel of roughly 79,000, 15% have a hit. Some compounds were tested as several samples or in several runs, with calls that do not always agree. Active and inactive are the calls of the source. Rule as the data show it: active = growth inhibition above about 70%; inactive = the rest.

Assay: NCI Yeast Anticancer Drug Screen. Data for the sgs1 mgt1 strain (AID 161);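 also: 0% = growth of cultures given vehicle only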
Conditions: S. cerevisiae sgs1 mgt1 strain, stronger effect = higher value
Experimental: Growth inhibition of yeast strains with defined genetic alterations is measured as a screen for potential anti-cancer activity. Selected strains with alterations in DNA damage repair or cell cycle control were exposed to compounds and growth inhibition was measured relative to vehicle treated controls. The strain used in this assay is sgs1 mgt1

[1] = at 5.0 µM (retest, dose inferred, filed as 0.5)
[2] = at 50.0 µM (retest, dose inferred, filed as 5.0)

Structure (SMILES) | growth inhibition [1] | growth inhibition [2] | growth inhibition (at 50.0 µM)
Cc1ccc2nc(-c3cccc([N+](=O)[O-])c3)oc(=O)c2c1 | -14% (inactive) | 33% (inactive) | 27.6% (inactive)
COc1cc(/C=C2\CCC/C(=C\c3ccc(O)c(OC)c3)C2=O)ccc1O | 8% (inactive) | 57% (inactive) | -12.4% (inactive) and 59.1% (inactive)
CC(=O)OC1CCC2(C)C(=CC(C3C=C4CC(OC(C)=O)CCC4(C)C4=C3C3CC5OC6(CCC(C)CO6)C(C)C5C3(C)CC4)C3=C2CCC2(C)C3CC3OC4(CCC(C)CO4)C(C)C32)C1 (configuration not stated) | -10% (inactive) | 64% (inactive) | 90.7% (active)
O=c1[nH]c2ccc(Cl)cc2o1 | 6% (inactive) and 1% (inactive) | 20% (inactive) and 51% (inactive) | 15.4% (inactive) and -2.75% (inactive)
Cc1cc(=O)oc2c(C)c3occc(=O)c3cc12 | -10% (inactive) | 8% (inactive) | 74.4% (active)
COc1cc([C@@H]2c3cc4c(cc3[C@H](OC3OC5COC(C(C)C)OC5C(O)C3O)C3COC(=O)[C@@H]32)OCO4)cc(OC)c1O (some centres not stated) | -1% (inactive) | 32% (inactive) | 28.6% (inactive)
c1ccc(CCN2CCc3ccccc3C2)cc1 | -5% (inactive) | 49% (inactive) | 49.8% (inactive)
O=C(/C=C\c1cccc(C(F)(F)F)c1)c1ccccc1 | 18% (inactive) | 59% (inactive) | 36.4% (inactive)
CN(C)/C=C/c1nnc([N+](=O)[O-])s1 | -63% (inactive) | 80% (active) | 94% (active)
CCCCCCCCCCCCCCCCCC(=O)NCCCN(C)C | -32% (inactive) | 97% (active) | 93.2% (active)
Cc1c(C)c(C)c(CSC(=N)N)c(C)c1C | -4% (inactive) | 100% (active) | 93.3% (active)
CCOc1ccccc1N=Cc1c2ccccc2cc2ccccc12 | -8% (inactive) | 98% (active) | 90.9% (active)
N=C1N=Nc2nc(C3(c4nc5n(c4O)C(=N)N=N5)Cc4ccccc4C3=O)c(O)n21 (configuration not stated) | 7% (inactive) | 70% (active) | 67% (inactive)
C=C1C(=O)OC2CC1C(OC(C)=O)C/C(C)=C/CC/C(C)=C\CCC2(C)O (configuration not stated) | 24% (inactive) and 99% (active) | 67% (inactive) and 99% (active) | 71.2% (active) and 87.9% (active)
